Sampled rows, rich in hits. Any-hit rate of the full collection: about 1.4%.
Mm-Cpn inhibitor: blocks the Methanococcus maripaludis chaperonin Mm-Cpn; AID 504842; purified Mm-Cpn ATPase, ADP Transcreener TR-FRET; Potency, µM (doses to about 76.9 µM), without a hit: top-dose activity, negative = inhibition, usual class: inhibitors; 0.031% of 330,000 active; active = well fitted inhibition curve with a large enough effect; inconclusive = small, poorly fitted or top-dose-only effect; also: potency is read from the fitted curve at half-maximal effect; % is scaled to controls: 0 for no effect and ±100 for the full control effect; nearly all actives have a fitted effect of over 80% in size
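Inhibition of chaperonin ATP hydrolysis is measured as reduced ADP production, detected by competitive TR-FRET in which signal falls with ADP. Final enzyme 25 nM and ATP 10 uM, reacted 30 min at 37°C.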
Rango dissoc inh: inhibition of RanGTP-driven Rango-importin beta dissociation; Potency, µM (doses to about 46.1 µM), inactives show top-dose activity change, negative = inhibition; Biochemical FRET Rango-importin beta, RanGTP-induced dissociation; 0.071% of 340,000 active; AID 540253; also: potency is read from the fitted curve at half-maximal effect; % of control where 0% means no effect; nearly all actives have a fitted effect of over 45% in size
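Rango/importin beta premix (0.1/0.25 uM final), PBS + 1 mM DTT + 0.02% Tween-20 + 0.1% BSA; cpd 5 min RT; FRET pre-read; + RanGTP-RCC1 (0.6 uM Ran, 2 mM GTP, 0.2 uM RCC1); 45 min RT; FRET post-read, ex 430, em 486/530 nm.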
CCT chaperon mod: cytosolic chaperonin activity modulation. activity change, % (no concentration beside the values), hits read low. 0.3% of 360,000 active. purified chaperonin ATPase assay, HTRF ADP detection, 30 min; in the data active = activity change below about -30%; also: % is scaled to controls: 0 for no effect and ±100 for the full control effect
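Nucleotide hydrolysis assay: TRiC at 20–40 nM final (set by batch activity) with 10 uM ATP, 30 min at 37 °C, in presence of 76 uM compound. Detection by competitive ADP HTRF, 30 min ambient.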
KCNH2 3.1 inh: inhibitors of human KCNH2 3.1 potassium channel isoform; U2OS KCNH2 3.1, thallium flux FluxOr; hits give low values; activity change, % (tested at about 1.8 µM); AID 720553; 0.95% of 340,000 active;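 active = maximum activity change below -70%; inconclusive = maximum activity change from -70% to -50%; inactive = maximum activity change above -50%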;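 also: thallium influx rate constant from kinetic fluorescence after stimulation buffer; % is scaled to controls: 0 for no effect and ±100 for the full control effect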
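Channel expression came from 3.1 mutant virus (1.77 x 10^8 /mL) applied to suspended U2OS cells for 4 h. Flux was tracked with FluxOr dye plus Red40 quencher, and kinetic rate constants normalized to controls.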
Rango complex inh: Rango-importin beta binding inhibition; Q14974; Rango CFP/YFP FRET sensor + importin beta, 45 min; Potency, µM (titrated, usually from 92.2 µM), inactives show at the top dose inhibition of complex formation; 0.031% of 340,000 active;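 also: potency is read from the fitted curve at half-maximal effect; 0% = DMSO wells and 100% = buffer wells lacking importin beta; nearly all actives have a fitted effect of over 15% in size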
Target sequence (Q14974 whole entry, looked up): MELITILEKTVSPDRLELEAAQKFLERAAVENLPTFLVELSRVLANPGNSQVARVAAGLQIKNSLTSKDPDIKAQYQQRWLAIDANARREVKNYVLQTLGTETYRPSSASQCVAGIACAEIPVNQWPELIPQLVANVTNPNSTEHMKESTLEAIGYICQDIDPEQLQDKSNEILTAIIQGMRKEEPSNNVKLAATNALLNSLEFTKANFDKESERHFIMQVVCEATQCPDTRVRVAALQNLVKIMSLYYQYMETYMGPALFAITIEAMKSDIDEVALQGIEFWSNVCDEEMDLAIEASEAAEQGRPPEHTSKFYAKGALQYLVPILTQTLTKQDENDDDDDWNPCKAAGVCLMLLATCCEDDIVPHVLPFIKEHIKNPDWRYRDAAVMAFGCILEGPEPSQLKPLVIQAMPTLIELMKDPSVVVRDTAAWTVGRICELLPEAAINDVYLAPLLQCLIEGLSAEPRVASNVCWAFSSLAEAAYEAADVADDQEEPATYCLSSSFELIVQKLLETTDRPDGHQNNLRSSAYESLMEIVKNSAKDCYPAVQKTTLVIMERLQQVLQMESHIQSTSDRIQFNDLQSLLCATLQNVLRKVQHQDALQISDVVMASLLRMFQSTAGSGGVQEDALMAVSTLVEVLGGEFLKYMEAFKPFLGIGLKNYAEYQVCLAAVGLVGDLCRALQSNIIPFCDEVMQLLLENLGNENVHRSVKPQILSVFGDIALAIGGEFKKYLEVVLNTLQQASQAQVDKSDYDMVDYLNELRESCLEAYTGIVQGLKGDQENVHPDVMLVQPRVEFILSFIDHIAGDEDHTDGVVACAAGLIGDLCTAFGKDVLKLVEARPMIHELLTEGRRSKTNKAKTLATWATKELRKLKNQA
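Inhibition scored from the CFP 486 nm/YFP 530 nm FRET ratio 45 min after adding 0.125 microM importin beta to 50 nM Rango biosensor preincubated 5 min with compound (room temperature, PBS with DTT, Tween-20, BSA). No-importin wells as positive control.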
KCNH2 WT inh: blocks the wildtype human KCNH2 potassium channel. Q12809. U2OS, BacMam KCNH2, thallium flux FluxOr; hits give low values. activity change, % at 1.84 µM. 0.37% of 340,000 active. AID 720551;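 active = maximum activity change below -70%; inconclusive = maximum activity change between -70% and -50%; inactive = maximum activity change above -50%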; also: % is scaled to controls: 0 for no effect and ±100 for the full control effect
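U2OS cells transduced with wild-type KCNH2 virus are loaded with FluxOr dye for 45 min, and thallium flux is measured in kinetic reads before and after stimulation buffer. Rate constants are normalized to DMSO controls.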
Active calls of the source: *; ? = inconclusive; nt = no result given; [ ] = dose if it differs, or a comment. Unless noted, calls follow the shape of the full dose curve.

SMILES	Mm-Cpn inhibitor	Rango dissoc inh	CCT chaperon mod	KCNH2 3.1 inh	Rango complex inh	KCNH2 WT inh
O=C(/C=C/c1ccc(Cl)cc1Cl)N1CCN(c2ccccc2[N+](=O)[O-])CC1	1%	-7%	-4	-95*	-3%	?
CCOC(=O)c1c(NC(C)=O)sc2c1CCN(Cc1ccccc1)C2	1%	?	-1	12	?	-3
CN(C)Cc1c(C(=O)N/N=C/c2ccc(OCc3ccc(F)cc3)cc2)nnn1-c1nonc1N	0%	1%	2	-76*	4%	-38
CC(=O)Nc1ccccc1C(=O)C(=O)NCCc1ccccc1	-1%	-9%	-3	14	-2%	11
CCCC(=O)n1nc(-c2cccnc2)nc1NCc1ccccc1	0%	2%	0	-125*	-3%	-2
NC(=O)c1cc2ccccc2o/c1=N\NC(=O)c1ccncc1	-1%	-16%	-1	1	-2%	2
O=C(c1ccc2c(c1)OCO2)C1CCCN(Cc2ccc3cccc(F)c3n2)C1 (centres undefined)	0%	8%	1	-101*	-1%	-25
CCCCCCN1C=C/C(=C\C=C(C#N)C#N)c2ccccc21	-1%	3%	-3	-105*	-4%	-148*
CCOC(=O)c1[nH]c2ccc(F)cc2c1NC(=O)CN1CCN(C/C=C/c2ccccc2)CC1	1%	1%	-3	?	4%	-90*
CCc1ccc(C(O)c2ncc(-c3ccccc3OC)[nH]2)cc1 (centres undefined)	nt	nt	0	nt	nt	nt
CCOc1ccc(C(=O)Nc2c(C(=O)N3CCC(N4CCCCC4)CC3)oc3ccccc23)cc1	0%	-9%	-2	-28	2%	23
CNC(=O)C(C)NS(=O)(=O)c1ccc(F)cc1 (centres undefined)	1%	-12%	-1	-4	1%	-91*
O=C(COC(=O)/C=C/c1ccc([N+](=O)[O-])cc1)NC(c1ccccc1)c1ccccc1	-12%	3%	-2	-11	-2%	-133*
O=C(COC(=O)c1cc(=O)[nH]c2ccc(Br)cc12)c1ccccc1	-4%	-8%	-33*	0	?	2
COc1cc(CN2CCN(C(c3ccccc3)c3ccccc3)CC2)cc(OC)c1OC	-3%	21%	-3	?	?	14
Cc1c(Cl)cccc1NC(=O)CNC(=O)C1CCN(C(=O)Nc2ccccc2)CC1	1%	-5%	1	0	-2%	-4
CC(=O)Nc1ccc2c(c1)Cc1c-2cc(Cl)c(NC(C)=O)c1Cl	nt	-1%	-1	-12	-4%	-8
COc1ccc(Cc2n[nH]c(=S)n(N)c2=O)cc1	3%	-5%	-16	-3	0%	1
O=C(Nc1ccc(F)cc1F)NC1CC1	2%	-10%	0	7	-1%	17
O=C(c1ccccc1)c1ccc(OCCCCN2CCCCC2)cc1	1%	-1%	0	-49	-2%	17
CCCSc1nnc(Cc2cc(=O)[nH]c(=O)[nH]2)n1-c1cc(C)ccc1C	1%	-7%	-2	10	-1%	-89*
CCS(=O)(=O)c1nc(S(=O)(=O)c2ccc(C)cc2)c(NCCCN(C)C)s1	-2%	12%	0	16	-5%	10
Cc1cccc(CCN(CC(=O)NCc2ccc(F)cc2)C(=O)c2csnn2)c1	0%	-15%	-1	-108*	0%	-3
Cc1ccc(CC2(C)C(=O)Nc3c(Cl)cccc32)cc1 (centres undefined)	nt	nt	-1	nt	nt	nt
Cc1cc2c(c(=O)n1-c1ccccc1)C1O[C@](c3ccsc3)(Cc3ccccc31)O2	-7%[15.4 µM]	nt	nt	nt	nt	nt
COc1ccc(N2C(=O)c3ccc(C(=O)Nc4cc(OC)ccc4OC)cc3C2=O)cc1	1%	-8%	-1	-96*	0%	9
COc1cccc(O)c1CN1CCC(C(=O)Nc2ccc(-c3cccc(C)c3)cc2)CC1	-3%	0%	2	-99*	1%	-42
